Results reported in PubChem BioAssay (NCI).
About 83,000 compounds went through this panel and 20% of them were active in at least one assay; those are over-represented in the sample as a whole.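 For each line, cells grew in 96-well plates with the test compound present at a single concentration for 48 hours.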 Values without a mark were called inactive. How the source made its calls: active means growth percent below 10; inactive means the rest.

What follows are molecules tested on HCT-15 colon (assay: NCI-60 one-dose screen, 48 h (100 = growth as untreated, 0 = no growth, -100 = all killed)). Settings: 10 µM unless noted.

| SMILES | growth [%] |
| --- | --- |
| CN(C)Cc1ccccn1 | 105 |
| CCNCC(C)(C)O | 104 |
| CCOS(=O)(=O)c1ccc([N+](=O)[O-])cc1 | 110 |
| CCCCCCCCCCCCSC1=C(Cl)C(=O)C(OC)=C(OC)C1=O | 25.6 |
| CN(C(=S)S(=O)(=O)C12CC3CC(CC(C3)C1)C2)c1ccccc1 | 83.7 |
| N#Cc1ccc2nc[nH]c2c1 | 106 |
| CCCCCC#CC(=O)O | 105 |
| CC(=O)C1C(=O)C(=O)N(c2ccc(Cl)c(Cl)c2)C1=O (centres undefined) | 93.8 |
| CC(C)OCC(CCl)OC(=O)Nc1ccccc1 (centres undefined) | 108 |
| COc1ccc(C(=O)/C(=N/Nc2ccccc2)c2ccc(OC)cc2)cc1 | 76.1 |
| Cc1cc(Nc2ccc3c(c2)OCO3)c2cc3c(cc2n1)OCO3 | 19.9 |
| NC(=O)N1CCOCC1 | 106 |
| CC(=O)Nc1ccc(O)c(C)c1 | 118 |
| COc1cccc2c1Cc1ccccc1-2 | 114 |
| C=COC(=O)CCOCC(CC)CCCC (centres undefined) | 104 |
| N#C/C(=C\c1ccc(C#N)cc1)C(=O)c1ccccc1 | 95.7 |
| Cc1cccc(C)c1NC(=S)/N=C\c1c(O)[nH]c(=O)[nH]c1=O | 107 |
| COc1ccc(C(=O)C(=O)c2ccccc2)cc1 | 91.9 |
| O=C1CSc2ccccc2N1 | 118 |

| SMILES | growth [%] |
| --- | --- |
| Cc1c(Cl)cccc1NC(=S)NC(=O)c1ccccc1 | 92.6 |
| CC(c1ccccc1)N(C)C (centres undefined) | 109 |
| CCOC(=O)/C(O)=C(\C=N\C(=S)Nc1ccc(Cl)c(Cl)c1)C(=O)OCC | 89.3 |
| CCC(=O)C1C(=O)c2ccccc2C1=O | 113 |
| CCCCCCCCCc1ccc(OC(C)=O)cc1 | 111 |
| Nc1ncnc(Nc2ccc(C(F)(F)F)cc2)n1 | 103 |
| CCOP(=O)(OCC)/C(=C\N1C(=O)CC(=O)NC1=S)C(=O)OC | 102 |
| C=CCOc1ccc(Cl)cc1Cl | 104 |
| NNC(=O)N/N=C1\C(=O)N(c2nccs2)C(=O)C(=O)C1c1nc2ccccc2s1 (centres undefined) | 116 |
| Cc1cc(Cl)cc(Cc2cc(Cl)cc(C)c2O)c1O | 12.4 |
| C=CCN1CCCC1=O | 104 |
| COc1cc(C(=O)O)c(O)c(C(C)(C)C)c1 | 108 |
| CC(=O)OCC1OC(n2cnc3c(=S)nc(N)[nH]c32)C(OC(C)=O)C1OC(C)=O (centres undefined) | 79.3 |
| CCC(=O)Oc1ccc2ccccc2c1 | 104 |
| CCOC(=O)C(=O)CC(=O)c1ccccc1 | 102 |
| Cc1ccc(NCN2C(=O)c3ccccc3C2=O)c(C)n1 | 115 |
| CC(C)c1ncc([N+](=O)[O-])n1C | 101 |
| O=C(O)c1c[nH]c2ccccc2c1=O | 110 |

The molecules below were run on HT29 colon in the same assay as above. Settings: 10 µM unless noted.

| SMILES | growth [%] |
| --- | --- |
| CN(C)Cc1ccccn1 | 97.4 |
| CCNCC(C)(C)O | 109 |
| CCOS(=O)(=O)c1ccc([N+](=O)[O-])cc1 | 94 |
| CCCCCCCCCCCCSC1=C(Cl)C(=O)C(OC)=C(OC)C1=O | 27.8 |
| CN(C(=S)S(=O)(=O)C12CC3CC(CC(C3)C1)C2)c1ccccc1 | 105 |
| N#Cc1ccc2nc[nH]c2c1 | 112 |
| CCCCCC#CC(=O)O | 99.5 |
| CC(=O)C1C(=O)C(=O)N(c2ccc(Cl)c(Cl)c2)C1=O (centres undefined) | 107 |
| CC(C)OCC(CCl)OC(=O)Nc1ccccc1 (centres undefined) | 102 |
| COc1ccc(C(=O)/C(=N/Nc2ccccc2)c2ccc(OC)cc2)cc1 | 80.5 |
| Cc1cc(Nc2ccc3c(c2)OCO3)c2cc3c(cc2n1)OCO3 | 15.8 |
| NC(=O)N1CCOCC1 | 92.4 |
| CC(=O)Nc1ccc(O)c(C)c1 | 98.4 |
| COc1cccc2c1Cc1ccccc1-2 | 100 |
| C=COC(=O)CCOCC(CC)CCCC (centres undefined) | 104 |
| N#C/C(=C\c1ccc(C#N)cc1)C(=O)c1ccccc1 | 104 |
| Cc1cccc(C)c1NC(=S)/N=C\c1c(O)[nH]c(=O)[nH]c1=O | 95.7 |
| COc1ccc(C(=O)C(=O)c2ccccc2)cc1 | 107 |
| O=C1CSc2ccccc2N1 | 100 |

| SMILES | growth [%] |
| --- | --- |
| Cc1c(Cl)cccc1NC(=S)NC(=O)c1ccccc1 | 90.3 |
| CC(c1ccccc1)N(C)C (centres undefined) | 88.2 |
| CCOC(=O)/C(O)=C(\C=N\C(=S)Nc1ccc(Cl)c(Cl)c1)C(=O)OCC | 92.8 |
| CCC(=O)C1C(=O)c2ccccc2C1=O | 100 |
| CCCCCCCCCc1ccc(OC(C)=O)cc1 | 102 |
| Nc1ncnc(Nc2ccc(C(F)(F)F)cc2)n1 | 103 |
| CCOP(=O)(OCC)/C(=C\N1C(=O)CC(=O)NC1=S)C(=O)OC | 111 |
| C=CCOc1ccc(Cl)cc1Cl | 112 |
| NNC(=O)N/N=C1\C(=O)N(c2nccs2)C(=O)C(=O)C1c1nc2ccccc2s1 (centres undefined) | 94.1 |
| Cc1cc(Cl)cc(Cc2cc(Cl)cc(C)c2O)c1O | 98.1 |
| C=CCN1CCCC1=O | 96.3 |
| COc1cc(C(=O)O)c(O)c(C(C)(C)C)c1 | 109 |
| CC(=O)OCC1OC(n2cnc3c(=S)nc(N)[nH]c32)C(OC(C)=O)C1OC(C)=O (centres undefined) | 74.6 |
| CCC(=O)Oc1ccc2ccccc2c1 | 104 |
| CCOC(=O)C(=O)CC(=O)c1ccccc1 | 103 |
| Cc1ccc(NCN2C(=O)c3ccccc3C2=O)c(C)n1 | 104 |
| CC(C)c1ncc([N+](=O)[O-])n1C | 108 |
| O=C(O)c1c[nH]c2ccccc2c1=O | 97.6 |
